Screening data from PubChem BioAssay.
TEAD-YAP block = TEAD-YAP interaction inhibition; HEK-TIYL cells, TEAD-Gal4/YAP UAS-luciferase luminescence; inhibition, % at 9.12 µM; hit rate 1.4% among 640,000; in the data active means inhibition above about 32%
FBW7 act = human FBW7 E3 ligase activation, primary screen. AlphaScreen FBW7–phospho-cyclin E peptide binding, activator screen. normalized activity (activation), % at 26.1 µM. hit rate 0.13% among 650,000; in the data active means normalized activity above about 1.9%;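 further: purified mutant Fbw7 with reduced substrate affinity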
MITF inh = blocks human microphthalmia-associated transcription factor; AlphaScreen MITF homodimerization, bead proximity signal; inhibition, % at 2.6 µM; hit rate 0.91% among 650,000; in the data active means inhibition above about 50%
GPR151 ag = activates the human receptor GPR151. activation, % at 11.2 µM. PathHunter beta-arrestin GPR151 cells, luminescence. Q8TDV0. hit rate 1% among 650,000; in the data active means activation above about 4.9%
Target sequence (Q8TDV0 whole entry, looked up): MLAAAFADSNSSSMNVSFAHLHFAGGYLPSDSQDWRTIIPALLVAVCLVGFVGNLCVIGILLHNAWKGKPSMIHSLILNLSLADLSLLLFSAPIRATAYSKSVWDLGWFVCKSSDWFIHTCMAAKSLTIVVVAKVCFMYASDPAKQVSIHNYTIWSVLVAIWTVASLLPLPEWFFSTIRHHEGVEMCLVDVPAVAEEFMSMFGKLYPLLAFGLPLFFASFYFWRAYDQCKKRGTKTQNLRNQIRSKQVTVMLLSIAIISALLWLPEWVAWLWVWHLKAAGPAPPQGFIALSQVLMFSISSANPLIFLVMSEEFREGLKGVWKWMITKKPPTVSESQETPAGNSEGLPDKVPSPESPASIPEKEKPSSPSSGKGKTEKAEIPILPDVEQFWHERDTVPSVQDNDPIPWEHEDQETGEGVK
GPR151 conf act = human GPR151 activation, confirmation screen | 6,700 tested, under 10 active | GPR151 PathHunter beta-arrestin cells, luminescence, 90 min; % of EA-reagent control over plate median | AID 1508609 | shares compounds with GPR151 ag | activation, % at 11.2 µM;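 active means mean percent activation across replicates above the confirmation screen cutoff of 4.91%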
GPR119 ag = GPR119 activation, counter-screen for GPR151 activators. shares compounds with GPR151 ag. GPR119 PathHunter beta-arrestin cells, luminescence, 90 min; 0 = compound-well median, 100 = enzyme-acceptor control. activation, % at 11.2 µM. hit rate 0.3% among 6,700;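 active means mean percent activation in the counterscreen above 29.09%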;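 further: counterscreen on off-target GPR119 to flag nonselective hits from the GPR151 activator screen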
A number is an active result; – = inactive; · = not tested or not shown; ! = not active in a repeat. A selection: hits, their analogues and other compounds. The true share with any hit is near 3.4%.

SMILES | TEAD-YAP block | FBW7 act | MITF inh | GPR151 ag | GPR151 conf act | GPR119 ag
O=C(Nc1c2c(nn1-c1ccc(F)cc1)CSC2)c1ccc(Br)o1 | – | – | – | – | · | ·
CCN(CC)CC(=O)Nc1c2c(nc3ccccc13)CCCC2 | – | – | – | – | · | ·
CC(C)CCNc1c(-c2ccccc2)c(=O)c1=O | – | – | – | 6.9 | – | –
COc1ccc(CNc2nc(C)c(-c3ccn(CCO)n3)s2)c(OC)c1OC | – | – | – | – | · | ·
CCC1=Nc2cc(C(=O)NC)ccc2Sc2ccccc21 | – | – | – | – | · | ·
CCOC(=O)c1cccc(NC(=O)CCc2c(C)nc3nc(CN)nn3c2C)c1 | – | – | – | 5.9 | – | –
O=C(NCc1cccnc1)c1ccc(N2CCC(NCCn3cccn3)CC2)cc1 | – | – | – | – | · | ·
CCCCC(C)NC(=O)C1CC(=O)N(c2ccc(OCC)cc2)C1 (centres undefined) | – | – | – | 5.5 | – | –
CN1CCN(C2=CC(=[N+]3CCCCC3)CC(C)(C)C2)CC1 | – | – | – | – | · | ·
CCc1nccn1CCC(=O)N1CCCC(C(=O)c2cc(F)ccc2OC)C1 (centres undefined) | – | – | – | – | · | ·
CC(=O)Nc1ccc(NC(=O)c2cnc(N3CCCC3CO)s2)cc1 (centres undefined) | – | – | – | – | · | ·
Cc1c(C(=O)N(C)C)sc2c1c(=O)n(-c1ccc(Cl)cc1)c(=O)n2CC1OCCO1 | – | – | – | 6.0 | – | –
O=C(C1CCN(Cc2ccc3c(c2)OCO3)CC1)N1CCOCC1 | – | – | – | 5.2 | – | –
CCOc1ccc(CN2CCN(Cc3cnc(N4CCOCC4)s3)CC2CCO)cc1 (centres undefined) | – | – | – | – | · | ·
COc1ccc(NC(=O)CCCC(=O)OCC(F)(F)C(F)F)cc1 | – | – | – | 5.0 | – | –
Cc1ccc2nc(N3CCC(NCC(C)C)CC3)nc(C)c2c1 | – | – | – | 7.9 | – | –
CCOC(=O)N1CCN(C(=S)NC2Cc3ccccc3C2)CC1 | – | – | – | – | · | ·
COc1cc(/C=C2\C=C(c3ccccc3)OC2=O)ccc1OC(C)=O | – | – | – | – | · | ·
CCCN(CCC)C(=O)c1cc(-c2ccco2)[nH]n1 | – | – | – | 5.2 | – | –
COC(=O)c1ccc2c(=O)n(CCc3ccc(S(N)(=O)=O)cc3)c(SCc3c(F)cccc3F)nc2c1 | – | – | – | 16 | – | –
C=CCNC(=O)C(=O)Nc1cccc2ccccc12 | – | – | – | – | · | ·
COc1cc2[nH]c(=S)nc(NCC(OC)OC)c2cc1OC | – | – | – | 5.5 | – | –
COc1cncc(-c2cnc3c(Nc4cccc(C(F)(F)F)c4)nccn23)c1 | – | – | – | – | · | ·
COc1ccc(C(=O)/C=C/Nc2cccc([N+](=O)[O-])c2)cc1OC | – | – | – | 8.7! | – | –
O=c1oc(-c2ccccc2Cl)nc2sc3c(c12)CCC3 | – | – | – | – | · | ·
SMILES | TEAD-YAP block | FBW7 act | MITF inh | GPR151 ag | GPR151 conf act | GPR119 ag
CCOC(=O)c1c(NC(=O)CSc2nnc(CNC(=O)Cc3ccccc3)n2CCc2ccccc2)sc2c1CCCC2 | – | – | – | – | · | ·
CNC(=O)C1CCN(C(=O)c2ccccc2Cl)CC1 | – | – | – | – | · | ·
COc1ccc(N=C(C)C2=C(O)c3ccccc3C2=O)c(OC)c1 | – | – | – | – | · | ·
O=C(Nc1ccccc1N1CCCC1)c1ccccc1[N+](=O)[O-] | – | – | – | 5.8 | – | –
Cc1ccc(NC(=O)COc2cccc3c2CCN(Cc2cccnc2)C3=O)c(C)c1 | – | – | – | 5.4 | – | –
O=c1oc2c(CN3CCOCC3)c(O)ccc2cc1-c1ccc(F)cc1 | – | – | – | 14.2 | – | –
O=[N+]([O-])c1cc(C(F)(F)F)ccc1N1CCN(S(=O)(=O)c2cccc3nsnc23)CC1 | – | – | – | – | · | ·
COCCNC(=O)/C(C#N)=C/c1c(Oc2cccc(C)c2)nc2c(C)cccn2c1=O | – | – | – | 6.1 | – | –
Cc1cc(C)n(CCc2nc3c4ccccc4[nH]c(=O)n3n2)n1 | – | – | – | – | · | ·
CCCCCn1c(SCC(=O)OCC)nc2cc(C(=O)NC3CCCCC3)ccc2c1=O | – | – | – | 5.4 | – | –
COc1ccccc1N1CC(C(=O)Nc2nnc(SC3CCCC3)s2)CC1=O (centres undefined) | – | – | – | 6.2 | – | –
O=C(CN(CC1CCCO1)C(=O)CCC(=O)Nc1ccccn1)NCC1CCCO1 (centres undefined) | – | – | – | 5.0 | – | –
COc1ccc(-c2cc(C(F)(F)F)n3ncc(C(=O)Nc4ccc(Cl)cc4Cl)c3n2)cc1OC | – | – | – | 5.4 | – | –
COCCCNC(=O)CN(c1cccc(C)c1C)S(=O)(=O)c1ccc(C)cc1 | – | – | – | – | · | ·
CCN(CC)S(=O)(=O)c1ccc(N/N=C/c2ccccc2[N+](=O)[O-])nc1 | – | – | – | – | · | ·
Cn1c(CCNC(=O)CCc2nnc(Cc3c[nH]c4ccccc34)o2)nc2ccccc21 | – | – | – | – | · | ·
O=C(Nc1ccc(N2CCNCC2)nc1)c1oc(-c2ccccc2)nc1C(F)(F)F | · | · | · | – | · | ·
O=C(NCc1ccccc1)c1cnc2cc(-c3cn[nH]c3)ccn12 | – | – | – | 6.2 | – | –
O=C(Oc1ccc(NC2=NS(=O)(=O)c3ccccc32)cc1)c1ccc(Br)cc1 | – | – | – | – | · | ·
O=C(Nc1nc(-c2ccccn2)cs1)c1ccccc1[N+](=O)[O-] | 54 | – | – | 5.4 | – | –
CC(=O)NC1=NC(=O)/C(=C/c2ccc(-c3ccc(C)c(Cl)c3)o2)S1 | – | – | – | 5.3 | – | –
FC(F)(F)c1cccc(CNc2ccnc(-c3ccccc3)n2)c1 | 37! | – | – | 5.0! | – | –
O=C(/C=C/c1ccc(Br)o1)Nc1ccccc1Cl | – | – | – | – | · | ·
Cc1cccn2c(=O)c(/C=C(\C#N)C(=O)N3CCCCC3)c(Oc3ccc(F)cc3)nc12 | – | – | – | 5.7 | – | –
Cc1cccc(C)c1NC(=O)c1nc(S(C)(=O)=O)ncc1Cl | – | – | – | – | · | ·
SMILES | TEAD-YAP block | FBW7 act | MITF inh | GPR151 ag | GPR151 conf act | GPR119 ag
CC(C)c1ccc(NC(=O)CN(c2ccc(Cl)cc2)S(C)(=O)=O)cc1 | – | – | – | 6.2 | – | –
CCC(Sc1nc2cc3c(cc2c(=O)n1CCCCCC(=O)NCc1ccc2c(c1)OCO2)OCO3)C(=O)NCc1ccco1 (centres undefined) | – | – | – | – | · | ·
CN1CCN(C(=O)c2ccc(-c3nc(NCc4cccc(C(F)(F)F)c4)c4ncn(Cc5ccc(C(F)(F)F)cc5)c4n3)cc2)CC1 | – | – | – | 11 | – | –
Cc1nc(N2CCCC2)c2ccsc2n1 | – | – | – | – | · | ·
CCNS(=O)(=O)c1ccc(Cl)c(OC)c1 | – | – | – | 8.0 | – | –
COCc1c(C(=O)N/N=C\c2ccccc2OC)nnn1-c1nonc1N | – | – | – | 5.1 | – | –
O=C(COc1coc(CN2CCN(c3ccc(F)cc3)CC2)cc1=O)c1ccccc1 | – | – | – | – | · | ·
Cc1cc2c(cc1S(=O)(=O)N(C)c1ccc(Br)cc1)OCC(=O)N2 | – | – | – | 10 | – | –
